The source made the active and inactive calls. How the source made its calls: active means hit-call score of the fitted dose curve at least 0.9, where 1 is the maximum; inactive means score below 0.9.

Assay [1] in a line: APR_HepG2_CellCycleArrest_24hr: Apredica 24-hour HepG2 Assay for Cell Cycle Arrest (AID 2282905).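 Further: cell cycle arrest scored as ratio of 2N to 4N nuclear DNA content.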 Conditions: imaging, actives raise or lower the signal. In a few lines:
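HepG2, 24 hr dosing, 10-pt 0.39–200 uM in duplicate, 0.5% DMSO. Fixed 3.7% formaldehyde, permeabilized 0.5% Triton X-100, Hoechst 33342 2 ug/mL. Imaged 20x; nuclear DNA content quantified; bidirectional fit vs DMSO.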

A short description of assay [2]: APR_HepG2_NuclearSize_24hr: Apredica 24-hour HepG2 Assay for Nuclear Size (AID 2282907). Conditions: high-content imaging, actives raise or lower the signal. An outline of the steps: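 HepG2, 24 hr dosing, 10-pt 0.39–200 uM, duplicates, 0.5% DMSO final; 3.7% formaldehyde fix, 0.5% Triton X-100; Hoechst 33342 nuclear stain; ArrayScan HCS, Cell Cycle analysis → nuclear size; bidirectional fit vs DMSO.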

Assay [3] is described as follows: APR_HepG2_CellLoss_24hr: Apredica 24-hour HepG2 Assay for Cell Loss (AID 2282908).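 On AC50: fit in both directions so a hit may be cell loss or gain.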 The conditions noted are these: high-content imaging. In a few lines: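 10-pt dose, 0.39–200 uM, n=2/plate; DMSO 0.5% v/v final as negative control. Fix 3.7% formaldehyde 30 min RT, permeabilize 0.5% Triton X-100, stain Hoechst 33342 2 ug/mL, image 20x. Nuclear count, bidirectional fit vs DMSO.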

A short description of assay [4]: APR_HepG2_MicrotubuleCSK_24hr: Apredica 24-hour HepG2 Assay for Microtubule CSK Stabilty (AID 2282909). Conditions: HepG2 microtubule cytoskeleton imaging, actives raise or lower the signal. An outline of the steps:
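Human liver HepG2, 24 h dosing, 0.39–200 uM ×10 conc, dup, 0.5% DMSO. 3.7% formaldehyde fix, 0.5% Triton perm, anti-alpha-tubulin (1:200)/Cy5 secondary + Hoechst. HCS imaging, 6 fields/well; gain/loss fit vs DMSO.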

Assay [5] in a line: APR_HepG2_MitoticArrest_24hr: Apredica 24-hour HepG2 Assay for Mitotic Arrest (AID 2282910). The conditions noted are these: high-content imaging, actives raise or lower the signal. In a few lines: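 HepG2 human liver cells were exposed to compounds at 0.39–200 uM (10 concentrations, duplicate) in 0.5% v/v DMSO for 24 hr, then fixed and immunostained for phospho-histone H3 with Hoechst 33342. Mitotic arrest came from HCS fluorescent imaging, fitted bidirectionally against DMSO.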

Assay [6] in a line: APR_HepG2_MitoMembPot_24hr: Apredica 24-hour HepG2 Assay for Mitochondrial Membrane Potential (AID 2282911). The conditions noted are these: imaging, actives raise or lower the signal. An outline of the steps: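 Cells are dosed for 24 hr across 0.39 to 200 uM with solvent held at 0.5% DMSO. They are then stained with 250 nM MitoTracker Red CMXRos for 30 min, fixed in 3.7% formaldehyde and imaged.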

A short description of assay [7]: APR_HepG2_MitoMass_24hr: Apredica 24-hour HepG2 Assay for Mitochondrial Mass (AID 2282912). The conditions noted are these: high-content imaging, actives raise or lower the signal. In a few lines:
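Mitochondrial mass is read as MitoTracker Red fluorescence intensity from automated imaging, with bidirectional curve fitting relative to DMSO. HepG2 cells received compound (0.39–200 uM, 0.5% DMSO final) for 24 hr and were dye-loaded (250 nM, 30 min) before formaldehyde fixation.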

The nature of assay [8]: APR_HepG2_CellCycleArrest_72hr: Apredica 72-hour HepG2 Assay for Cell Cycle Arrest (AID 2282914). The conditions noted are these: high-content imaging, actives raise or lower the signal. In a few lines: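 Read-out is Hoechst-stained nuclear DNA content measured by automated fluorescence imaging (20x, six images per well), fitted in both directions relative to DMSO. Human HepG2 liver cells received 0.39–200 uM compound for 72 hr at 0.5% v/v DMSO.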

The nature of assay [9]: APR_HepG2_CellLoss_72hr: Apredica 72-hour HepG2 Assay for Cell Loss (AID 2282915). The conditions noted are these: high-content imaging. An outline of the steps:
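HepG2 cells were exposed for 72 hr to compounds at 0.39–200 uM (ten concentrations, duplicate) in 0.5% v/v final DMSO. Nuclei were stained with Hoechst 33342 after 3.7% formaldehyde fixation, imaged at 20x, and counted; fits bidirectional versus DMSO.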

Assay [10] is described as follows: APR_HepG2_p53Act_24hr: Apredica 24-hour HepG2 Assay for p53 Activation (AID 2282913).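 Further: p53 protein immunofluorescence averaged per cell in HepG2 with Hoechst nuclei.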 Conditions: high-content imaging, actives raise or lower the signal. In a few lines:
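Human HepG2 liver cells; 24 hr cpd treatment, 0.39–200 uM, 0.5% DMSO final. Fixed in 3.7% formaldehyde, permeabilized with 0.5% Triton X-100, stained with anti-p53/Cy5 plus Hoechst 33342. Six images per well at 20x; gain or loss vs DMSO.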

As for `O=C(O)c1[nH]n(-c2ccc(S(=O)(=O)O)cc2)c(=O)c1N=Nc1ccc(S(=O)(=O)O)cc1`, the outcome in assay [1], in assay [2], in [3], in assay [4], in assay [5] and in [6] was inactive. Also, the molecule was called inactive in assay [7], in [8] and in [9].
As a reminder, the AC50 is the concentration at which the activity in the assay is half-maximal. On to `OCC(O)CO`, for which the call in assay [1], in assay [2], in assay [3], in assay [4], in assay [5] and in [6] was inactive. Also, the molecule was called inactive in assay [7], in assay [8] and in assay [9]. The AC50 in assay [10] was 0.0391 µM (active).
Consider `C/C=C/c1ccc(OC)cc1`, for which the molecule was called inactive in assay [1], in assay [2], in assay [3], in [4], in assay [5] and in assay [6]. In addition, the call in [7], in assay [8] and in [9] was inactive.
Turning to `CC(C)OC(=O)C(C)(C)Oc1ccc(C(=O)c2ccc(Cl)cc2)cc1`, the call in assay [1], in assay [2], in assay [3], in assay [4], in assay [5] and in assay [6] was inactive. The call in assay [7] was inactive. Further, the AC50 in assay [8] is 100 µM (active); in assay [9], 103 µM (active).
As for `CCc1nc(N)nc(N)c1-c1ccc(Cl)cc1`, the molecule was classed as inactive in assay [1], in [2], in [3], in [4], in assay [5] and in assay [6]. Besides, the outcome in assay [7] was inactive. Further, the values for the AC50 in assay [8] and in assay [9] were 100 µM (active) and 80.2 µM (active), respectively.
With `Nc1nc(Cl)nc2c1ncn2[C@H]1C[C@H](O)[C@@H](CO)O1`, the molecule was called inactive in assay [1], in assay [4], in assay [5] and in assay [6]. Besides, the AC50 in [2] is 0.0451 µM (active); in assay [3], 0.0403 µM (active); in [7], 0.243 µM (active); in assay [8] it was 0.0388 µM (active); in assay [9], 0.162 µM (active).
As to `Oc1ccccc1O`, the call in assay [1], in assay [2], in assay [3], in [4], in assay [5] and in [6] was inactive. The call in assay [7] and in assay [10] was inactive. The AC50 in assay [8] was 36.4 µM (active); in [9], 36.8 µM (active).
For the molecule `CC1(C)C(=O)NC(=O)N1CO`, the molecule was classed as inactive in [1], in assay [2], in assay [4], in assay [5], in assay [6] and in assay [7]. Further, in assay [8], the molecule was classed as inactive. Further, the half-maximal activity concentration (AC50) is 108 µM (active) in assay [3] and 120 µM (active) in assay [9].
On to `CCc1cc(C2=C(C(=O)O)N(c3ccccc3C(F)(F)F)S(=O)(=O)c3ccccc32)cc2c1OCO2`, for which the result in assay [1], in [2], in assay [3], in [4], in assay [5] and in [6] was inactive. The result in assay [7] and in assay [8] was inactive. The half-maximal activity concentration (AC50) in assay [9] is 95.5 µM (active).
`Cc1ccc(-c2cc(C(F)(F)F)nn2-c2ccc(S(N)(=O)=O)cc2)cc1`: the call in assay [1], in assay [4] and in assay [6] was inactive. Also, the AC50 in assay [2] is 118 µM (active); in [3], 66.7 µM (active); in assay [5], 53.2 µM (active); in [7] it was 64 µM (active); in assay [8], 28.6 µM (active); in assay [9], 40.8 µM (active).
In the case of `CCCCCCCC(=O)OC`, the result in [1], in assay [2], in assay [3], in assay [4], in assay [5] and in assay [6] was inactive. Moreover, the molecule was called inactive in assay [7], in assay [8] and in [9].
In the case of `Cc1occc(=O)c1O`, the molecule was called inactive in [1], in [2], in assay [3], in assay [4], in assay [5] and in assay [6]. Further, the molecule was called inactive in assay [7], in assay [8] and in [9].
As to `O=C1c2c(O)cccc2Cc2cccc(O)c21`, the molecule was called inactive in assay [1], in assay [2], in [3], in assay [4], in [5] and in assay [7]. Also, the call in [8] and in assay [9] was inactive. For the same molecule, in assay [6], the AC50 is 11.1 µM (active).
As for `CO[C@@H]1COCC[C@@H]1N[C@@H]1CC[C@@](C(=O)N2CCc3ncc(C(F)(F)F)cc3C2)(C(C)C)C1`, the result in assay [2], in assay [3], in assay [4], in assay [5], in [6] and in assay [7] was inactive. Besides, the outcome in [10], in assay [8] and in [9] was inactive.
Take `CCOCCOCCO`: the call in assay [2], in [3], in assay [4], in [5], in assay [6] and in assay [7] was inactive. Further, the call in assay [10], in assay [8] and in [9] was inactive.
As to `CCCC(=O)O`, the result in assay [2], in assay [3], in assay [4], in assay [5], in [6] and in [7] was inactive. In addition, the outcome in assay [8] and in [9] was inactive.
For `CCCC[C@H]1CN(CC2CCOCC2)C(=O)OC12CCN(C1(C)CCN(C(=O)c3c(C)ncnc3C)CC1)CC2`, the molecule was classed as inactive in assay [1], in assay [2], in assay [3], in assay [4], in assay [5] and in assay [6]. Besides, the molecule was called inactive in [7], in assay [8] and in assay [9].
For `CC(=O)OC1CC(C)OC(C)O1` (stereo not given), the call in assay [1], in assay [2], in [3], in assay [4], in assay [5] and in [6] was inactive. The result in [7], in assay [8] and in assay [9] was inactive.
With `CC(C)(C)c1ccccc1`, the molecule was called inactive in assay [1], in assay [2], in [3], in assay [4], in assay [5] and in [6]. Also, the molecule was classed as inactive in assay [7], in [8] and in assay [9].
On to `COc1ccc(C(=O)Nc2nc3ccccc3c(NCc3ccccc3)c2C#N)cc1`, for which the molecule was called inactive in assay [1], in [2], in assay [4], in assay [5] and in [8]. In addition, the AC50 was 119 µM (active) in assay [3], 43.4 µM (active) in assay [6], 159 µM (active) in assay [7] and 45.3 µM (active) in assay [9].
For `OCC(CO)n1cnc(-c2ccc(F)cc2)c1-c1ccnc(Oc2ccccc2)n1`, the result in [1], in assay [2], in assay [3], in assay [4], in assay [5] and in [6] was inactive. Also, the call in [7], in assay [8] and in assay [9] was inactive.
